Laboratory results from PubChem BioAssay (NCI).
Compounds without any hit were thinned out: in the full panel of roughly 83,000, 20% have a hit.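 A percent growth of 40 corresponds to 60% growth inhibition; 0 means no net growth; -100 means all cells died. Active threshold: below 10.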

What was measured:
Assay in all cases: NCI-60 one-dose screen, 48 h (100 = growth as untreated, 0 = no growth, -100 = all killed)
Conditions in all cases: 10 µM unless noted
NCI-H23 lung = test system: NCI-H23 lung
NCI-H226 lung = test system: NCI-H226 lung
NCI-H322M lung = test system: NCI-H322M lung
HOP-62 NSCLC = test system: HOP-62 NSCLC
NCI-H460 lung = test system: NCI-H460 lung
HOP-92 NSCLC = test system: HOP-92 NSCLC
A549/ATCC NSCLC = test system: A549/ATCC NSCLC
786-0 renal = test system: 786-0 renal
COLO 205 colon = test system: COLO 205 colon

Measured: growth

C=CC1=NC(C)(C)CC(C)O1 (stereo not given)
inactive: NCI-H23 lung 114% | NCI-H226 lung 111% | NCI-H322M lung 108% | HOP-62 NSCLC 110% | NCI-H460 lung 104% | HOP-92 NSCLC 105% | A549/ATCC NSCLC 104% | 786-0 renal 103% | COLO 205 colon 116%

COc1ccc(C)cc1NC(=O)SC(C)C
inactive: NCI-H23 lung 102% [100 µM] | NCI-H226 lung 89.6% [100 µM] | NCI-H322M lung 104% [100 µM] | HOP-62 NSCLC 97% [100 µM] | NCI-H460 lung 103% [100 µM] | HOP-92 NSCLC 103% [100 µM] | A549/ATCC NSCLC 104% [100 µM] | 786-0 renal 102% [100 µM]

COc1cc(-c2ccc(NC(=O)CC(C)=O)c(OC)c2)ccc1NC(=O)CC(C)=O
inactive: NCI-H23 lung 96% | NCI-H226 lung 91.4% | NCI-H322M lung 102% | HOP-62 NSCLC 98% | NCI-H460 lung 109% | HOP-92 NSCLC 98.2% | A549/ATCC NSCLC 88.5% | 786-0 renal 105%

COC(=O)c1cccc([N+](=O)[O-])c1
inactive: NCI-H23 lung 96.3% | NCI-H226 lung 103% | NCI-H322M lung 103% | HOP-62 NSCLC 79.4% | NCI-H460 lung 108% | HOP-92 NSCLC 95.1% | A549/ATCC NSCLC 94.9% | 786-0 renal 104% | COLO 205 colon 112%

O=CNCCc1ccccc1
inactive: NCI-H23 lung 102% | NCI-H226 lung 98.9% | NCI-H322M lung 106% | HOP-62 NSCLC 90.8% | NCI-H460 lung 111% | HOP-92 NSCLC 88.5% | A549/ATCC NSCLC 96.8% | 786-0 renal 102% | COLO 205 colon 103%

O=S(=O)(O)c1cccc2cccnc12
inactive: NCI-H23 lung 100% | NCI-H226 lung 107% | NCI-H322M lung 122% | HOP-62 NSCLC 101% | NCI-H460 lung 112% | HOP-92 NSCLC 102% | A549/ATCC NSCLC 106% | 786-0 renal 105% | COLO 205 colon 127%

CN(C)Cc1ccccn1
inactive: NCI-H23 lung 101% | NCI-H226 lung 108% | NCI-H322M lung 96.3% | HOP-62 NSCLC 104% | NCI-H460 lung 109% | HOP-92 NSCLC 114% | A549/ATCC NSCLC 93.1% | 786-0 renal 97% | COLO 205 colon 117%

Nc1cc(F)ccc1[N+](=O)[O-]
inactive: NCI-H23 lung 103% | NCI-H226 lung 95.9% | NCI-H322M lung 92.6% | HOP-62 NSCLC 110% | NCI-H460 lung 103% | HOP-92 NSCLC 89.5% | A549/ATCC NSCLC 116% | 786-0 renal 94.1% | COLO 205 colon 116%

COc1ccc2c(ccc[n+]2C)c1
inactive: NCI-H23 lung 99.6% | NCI-H226 lung 110% | NCI-H322M lung 105% | HOP-62 NSCLC 106% | NCI-H460 lung 106% | HOP-92 NSCLC 110% | A549/ATCC NSCLC 108% | 786-0 renal 97.3% | COLO 205 colon 111%

OC(CBr)CCBr (stereo not given)
inactive: NCI-H23 lung 105% | NCI-H226 lung 110% | NCI-H322M lung 101% | HOP-62 NSCLC 97.2% | NCI-H460 lung 102% | HOP-92 NSCLC 102% | A549/ATCC NSCLC 90.8% | 786-0 renal 103% | COLO 205 colon 105%

CC(=O)N(C(C)=O)c1ccc(C)cc1
inactive: NCI-H23 lung 98.1% | NCI-H226 lung 96.2% | NCI-H322M lung 102% | HOP-62 NSCLC 105% | NCI-H460 lung 107% | HOP-92 NSCLC 99.5% | A549/ATCC NSCLC 104% | 786-0 renal 92.7% | COLO 205 colon 119%

N#C/C(=C\c1ccc(C#N)cc1)C(=O)c1ccccc1
inactive: NCI-H23 lung 86.8% | NCI-H226 lung 95.5% | NCI-H322M lung 97.4% | HOP-62 NSCLC 103% | NCI-H460 lung 116% | HOP-92 NSCLC 86.3% | A549/ATCC NSCLC 98.4% | 786-0 renal 94.2%

O=C(O)C1CSC(c2ccccc2)N1 (stereo not given)
inactive: NCI-H23 lung 95% | NCI-H226 lung 97% | NCI-H322M lung 98.8% | HOP-62 NSCLC 89.5% | NCI-H460 lung 98.5% | HOP-92 NSCLC 111% | A549/ATCC NSCLC 100% | 786-0 renal 112% | COLO 205 colon 84.6%

O=C1Nc2ccccc2/C1=C\c1ccccc1O
inactive: NCI-H23 lung 82.6% | NCI-H226 lung 93.2% | NCI-H322M lung 80.5% | HOP-62 NSCLC 87.9% | NCI-H460 lung 98.7% | HOP-92 NSCLC 46.6% | A549/ATCC NSCLC 114% | 786-0 renal 98.8% | COLO 205 colon 124%

Cc1cc(C)cc(OCC(=O)O)c1
inactive: NCI-H23 lung 97% | NCI-H226 lung 91.4% | NCI-H322M lung 95.9% | HOP-62 NSCLC 95.5% | NCI-H460 lung 110% | HOP-92 NSCLC 109% | A549/ATCC NSCLC 104% | 786-0 renal 98.2% | COLO 205 colon 119%

CCOC(=O)CO
inactive: NCI-H23 lung 104% | NCI-H226 lung 99.8% | NCI-H322M lung 98.2% | HOP-62 NSCLC 104% | NCI-H460 lung 106% | HOP-92 NSCLC 95.6% | A549/ATCC NSCLC 102% | 786-0 renal 105% | COLO 205 colon 117%

NNc1ncccn1
inactive: NCI-H23 lung 98.4% | NCI-H226 lung 109% | NCI-H322M lung 105% | HOP-62 NSCLC 101% | NCI-H460 lung 112% | HOP-92 NSCLC 111% | A549/ATCC NSCLC 97.1% | 786-0 renal 95.7% | COLO 205 colon 117%
